Among all 5,500 compounds or so, about 2,000 (36%) were called active. Another 18% or so got no clear call; they are omitted. Cut-off read from the data, not from the text of the source: active = normalized growth mostly below about 0.91 (no sharp cut-off); inconclusive = no clear call, values can overlap the other calls; inactive = mostly above about 0.92. The list shows a part of the results.
Assay: chemical genetic growth profiling, strain panel (AID 1159580);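 note: tested at 20 µM; growth read once vehicle control cultures reached saturation at 30 °C; 1 = growth at the plate median or of vehicle wells; lower values mean less growth of the strain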
Conditions: growth OD

Measured: normalized growth

NC[C@@H]1CC[C@@H](N)[C@@H](O[C@H]2[C@H](O)[C@@H](O[C@H]3O[C@H](CO)[C@@H](O)[C@H](N)[C@H]3O)[C@H](N)C[C@@H]2N)O1
inactive: S. cerevisiae deletion strains, locus YAL013W, strain DEP1, stronger effect = lower value 0.987 | S. cerevisiae deletion strains, locus YBR021W, strain FUR4, stronger effect = lower value 1.06 | S. cerevisiae deletion strains, locus YBR229C, strain ROT2, stronger effect = lower value 0.959 | S. cerevisiae deletion strains, locus YCL029C, strain bik1, stronger effect = lower value 0.985 | S. cerevisiae deletion strains, locus YDL035C, strain GPR1, stronger effect = lower value 0.995 | S. cerevisiae deletion strains, locus YDL074C, strain BRE1, stronger effect = lower value 0.983 | S. cerevisiae deletion strains, locus YDL101C, strain DUN1, stronger effect = lower value 0.952 | S. cerevisiae deletion strains, locus YDL134C, strain PPH21, stronger effect = lower value 0.993 | S. cerevisiae deletion strains, locus YDL185W, strain tfp1, stronger effect = lower value 0.984 | S. cerevisiae deletion strains, locus YDL192W, strain arf1, stronger effect = lower value 0.993 | S. cerevisiae deletion strains, locus YDR101C, strain arx1, stronger effect = lower value 1 | S. cerevisiae deletion strains, locus YDR150W, strain NUM1, stronger effect = lower value 0.986 | S. cerevisiae deletion strains, locus YDR162C, strain NBP2, stronger effect = lower value 0.967 | S. cerevisiae deletion strains, locus YDR318W, strain mcm21, stronger effect = lower value 1.01 | S. cerevisiae deletion strains, locus YDR388W, stronger effect = lower value 1 | S. cerevisiae deletion strains, locus YDR502C, strain sam2, stronger effect = lower value 1 | S. cerevisiae deletion strains, locus YEL061C, strain CIN8, stronger effect = lower value 0.987 | S. cerevisiae deletion strains, locus YER110C, stronger effect = lower value 0.996 | S. cerevisiae deletion strains, locus YER155C, strain BEM2, stronger effect = lower value 1 | S. cerevisiae deletion strains, locus YER167W, strain BCK2, stronger effect = lower value 0.98 | S. cerevisiae deletion strains, locus YGL078C, strain dbp3, stronger effect = lower value 0.994 | S. cerevisiae deletion strains, locus YGL086W, strain mad1, stronger effect = lower value 0.995 | S. cerevisiae deletion strains, locus YGL248W, strain PDE1, stronger effect = lower value 0.978 | S. cerevisiae deletion strains, locus YGR078C, strain PAC10, stronger effect = lower value 0.986 | S. cerevisiae deletion strains, locus YGR135W, strain pre9, stronger effect = lower value 0.982 | S. cerevisiae deletion strains, locus YGR229C, strain SMI1, stronger effect = lower value 1.01 | S. cerevisiae deletion strains, locus YGR252W, strain gcn5, stronger effect = lower value 1.02 | S. cerevisiae deletion strains, locus YHR030C, strain SLT2, stronger effect = lower value 0.995 | S. cerevisiae deletion strains, locus YHR079C, strain IRE1 (second series), stronger effect = lower value 1 | S. cerevisiae deletion strains, locus YHR094C, strain hxt1, stronger effect = lower value 1 | S. cerevisiae deletion strains, locus YHR129C, strain ARP1, stronger effect = lower value 0.992 | S. cerevisiae deletion strains, locus YHR200W, strain rpn10, stronger effect = lower value 0.988 | S. cerevisiae deletion strains, locus YIL066C, strain RNR3, stronger effect = lower value 0.995 | S. cerevisiae deletion strains, locus YIL073C, strain SPO22, stronger effect = lower value 0.971 | S. cerevisiae deletion strains, locus YIL125W, strain kgd1, stronger effect = lower value 0.993 | S. cerevisiae deletion strains, locus YIR030C, strain dcg1, stronger effect = lower value 0.985 | S. cerevisiae deletion strains, locus YJL095W, strain BCK1, stronger effect = lower value 0.984 | S. cerevisiae deletion strains, locus YJL134W, strain LCB3, stronger effect = lower value 0.978 | S. cerevisiae deletion strains, locus YJL168C, strain set2, stronger effect = lower value 0.995 | S. cerevisiae deletion strains, locus YJL187C, strain SWE1 (second series), stronger effect = lower value 0.977 | S. cerevisiae deletion strains, locus YJR043C, strain POL32, stronger effect = lower value 1.01 | S. cerevisiae deletion strains, locus YJR075W, strain HOC1, stronger effect = lower value 0.996 | S. cerevisiae deletion strains, locus YKL009W, strain mrt4, stronger effect = lower value 0.974 | S. cerevisiae deletion strains, locus YKL068W, stronger effect = lower value 0.996 | S. cerevisiae deletion strains, locus YKL085W, strain MDH1 (second series), stronger effect = lower value 0.983 | S. cerevisiae deletion strains, locus YKL085W, strain MDH1, stronger effect = lower value 0.983 | S. cerevisiae deletion strains, locus YKL190W, strain CNB1, stronger effect = lower value 1 | S. cerevisiae deletion strains, locus YKR001C, strain vps1, stronger effect = lower value 0.994 | S. cerevisiae deletion strains, locus YLR039C, strain RIC1, stronger effect = lower value 0.938 | S. cerevisiae deletion strains, locus YLR058C, strain SHM2, stronger effect = lower value 0.974 | S. cerevisiae deletion strains, locus YLR102C, strain apc9, stronger effect = lower value 0.993 | S. cerevisiae deletion strains, locus YLR262C, strain YPT6, stronger effect = lower value 0.9 | S. cerevisiae deletion strains, locus YLR268W, strain sec22, stronger effect = lower value 0.986 | S. cerevisiae deletion strains, locus YLR330W, strain CHS5, stronger effect = lower value 0.981 | S. cerevisiae deletion strains, locus YLR342W, strain FKS1 (second series), stronger effect = lower value 1.01 | S. cerevisiae deletion strains, locus YLR371W, strain rom2, stronger effect = lower value 1 | S. cerevisiae deletion strains, locus YLR418C, strain cdc73, stronger effect = lower value 0.968 | S. cerevisiae deletion strains, locus YML016C, strain PPZ1, stronger effect = lower value 0.981 | S. cerevisiae deletion strains, locus YML032C, strain rad52, stronger effect = lower value 1 | S. cerevisiae deletion strains, locus YML124C, strain tub3, stronger effect = lower value 1.01 | S. cerevisiae deletion strains, locus YMR078C, strain ctf18, stronger effect = lower value 1 | S. cerevisiae deletion strains, locus YMR223W, strain ubp8, stronger effect = lower value 1.01 | S. cerevisiae deletion strains, locus YMR263W, strain SAP30, stronger effect = lower value 0.983 | S. cerevisiae deletion strains, locus YMR307W, strain GAS1, stronger effect = lower value 1.13 | S. cerevisiae deletion strains, locus YNL067W, strain RPL9B, stronger effect = lower value 0.981 | S. cerevisiae deletion strains, locus YNL128W, strain TEP1, stronger effect = lower value 0.98 | S. cerevisiae deletion strains, locus YNL153C, strain GIM3, stronger effect = lower value 0.991 | S. cerevisiae deletion strains, locus YNL233W, strain BNI4, stronger effect = lower value 0.994 | S. cerevisiae deletion strains, locus YNL250W, strain rad50, stronger effect = lower value 0.983 | S. cerevisiae deletion strains, locus YNL271C, strain bni1, stronger effect = lower value 1 | S. cerevisiae deletion strains, locus YNL298W, strain CLA4, stronger effect = lower value 1.01 | S. cerevisiae deletion strains, locus YNL307C, strain MCK1, stronger effect = lower value 0.997 | S. cerevisiae deletion strains, locus YNL322C, strain KRE1, stronger effect = lower value 0.987 | S. cerevisiae deletion strains, locus YNR052C, strain pop2, stronger effect = lower value 0.953 | S. cerevisiae deletion strains, locus YOL006C, strain TOP1, stronger effect = lower value 0.917 | S. cerevisiae deletion strains, locus YOL012C, strain htz1 0.745 | S. cerevisiae deletion strains, locus YOL147C, strain pex11, stronger effect = lower value 1.01 | S. cerevisiae deletion strains, locus YOR061W, strain CKA2, stronger effect = lower value 0.95 | S. cerevisiae deletion strains, locus YOR069W, strain VPS5, stronger effect = lower value 0.996 | S. cerevisiae deletion strains, locus YOR136W, strain idh2, stronger effect = lower value 1 | S. cerevisiae deletion strains, locus YOR144C, strain elg1, stronger effect = lower value 1 | S. cerevisiae deletion strains, locus YOR184W, strain ser1, stronger effect = lower value 1.03 | S. cerevisiae deletion strains, locus YOR316C, strain cot1, stronger effect = lower value 0.985 | S. cerevisiae deletion strains, locus YPL055C, strain LGE1, stronger effect = lower value 0.984 | S. cerevisiae deletion strains, locus YPL241C, strain CIN2, stronger effect = lower value 0.991 | S. cerevisiae deletion strains, locus YPR119W, strain clb2, stronger effect = lower value 1 | S. cerevisiae deletion strains, locus YPR141C, strain kar3, stronger effect = lower value 0.966 | S. cerevisiae deletion strains, locus YPR163C, strain tif3, stronger effect = lower value 1.01 | S. cerevisiae deletion strains, locus YPR167C, strain met16, stronger effect = lower value 0.988 | S. cerevisiae deletion strains, strain wtn01, stronger effect = lower value 0.987 | S. cerevisiae strains, strain wild type, stronger effect = lower value 0.992
